Experimental data taken from PubChem BioAssay AID492998 (Southern Research Specialized Biocontainment Screening …, 2010).
Among all 2,300 compounds or so, about 550 (24%) were called active. How the calls were made is not given here. These entries were drawn from the full list. Measured potencies and affinities stand elsewhere.

assay: Vero E6 cell cytotoxicity, dose response, cytotoxicity control for non-replicating M. tuberculosis project, secondary assay (AID 492998); conditions: series mostly up to 20 µM

SMILES | outcome
Cc1ccc(C(=O)O/N=C(\N)c2cccc([N+](=O)[O-])c2)cc1 | inactive
O=C(OCCCOC(=O)c1ccc([N+](=O)[O-])o1)c1ccc([N+](=O)[O-])o1 | inactive
CCOC(=O)C1CCN(CCCSc2ccc(Cl)cc2)CC1 | inactive
Cc1ccc(NC(=O)C2=C(c3ccccc3)S(=O)(=O)CCS2(=O)=O)cc1 | inactive
C/C(=N\NC(=O)c1cc([N+](=O)[O-])cc([N+](=O)[O-])c1)c1ccco1 | inactive
C/C(=N\NC(=O)COc1ccc(C)cc1Br)c1cc([N+](=O)[O-])cs1 | inactive
O=C(CCN1CCC(c2ccccc2)C1)c1ccccc1 (centres undefined) | inactive
COC(=O)COc1ccc2c(-c3cccc([N+](=O)[O-])c3)cc(=O)oc2c1 | inactive
CCOC(=O)c1c(NC(=O)COC(=O)c2ccccn2)sc2c1CCC2 | inactive
COc1ccc(-c2nnn(CC(=O)OC3CCCCC3)n2)cc1OC | inactive
COc1ccc2c(c1)sc(=N)n2C | inactive
CCOC(=O)C(C)Oc1cc(Cl)c(C=O)cc1OC (centres undefined) | inactive
CC1=NN(c2ccccc2)C(=O)C1C(=O)c1ccccc1 (centres undefined) | inactive
O=C(OCc1nc2ccccc2s1)c1ccc(Br)o1 | inactive
COc1ccc(N=Cc2nc(-c3ccccc3)oc2OC(C)=O)cc1 | inactive
Cc1ccc(NC(=O)COC(=O)C(NS(=O)(=O)c2ccc(Cl)cc2)C(C)O)cc1C (centres undefined) | inactive
O=C(Nc1nnc(-c2ccccc2Cl)o1)c1ccco1 | inactive
Cc1ccc(C)c(-c2nnc(NC(=O)COc3ccccc3)o2)c1 | inactive
O=C(Nc1nnc(-c2cc(Cl)ccc2Cl)o1)C1=COCCO1 | inactive
O=C(Nc1nnc(-c2ccc(Br)cc2)o1)c1ccco1 | inactive
Cc1ccc(-c2nnc(Cc3ccc([N+](=O)[O-])cc3)o2)cc1 | inactive
C/C(CC(=O)Nc1ccc(C)c(Cl)c1)=N\NC(=O)c1ccco1 | inactive
O=C(Nc1nnc(-c2ccc(Br)cc2)o1)C1=COCCO1 | inactive
CCc1nnc(NC(=O)CN2CCN(c3ccccc3F)CC2)s1 | inactive

SMILES | outcome
CC(C)[C@H]1CN=C2N(C[C@H](C)NC(=O)CCC3CCCCC3)[C@H](Cc3ccc(O)cc3)CN21 | inactive
COc1ccc(C2=Nc3ccccc3OC2)cc1 | inactive
O=C(OCC#CCSc1nnc(-c2ccccc2)o1)c1ccco1 | inactive
Cc1ccnc(NC(=O)COc2ccc3c(c2)CCC3)c1 | inactive
COCCCNC(=O)COC(=O)c1ccc(-c2nc3ccccc3s2)s1 | inactive
COc1ccc(C(C)=O)cc1COC(=O)c1ccc2ccccc2n1 | inactive
CC1Cc2ccccc2N1C(=O)COC(=O)c1ccc(Cl)nc1 (centres undefined) | inactive
Cn1c(=O)c2c(=O)cc(NNC(=O)CC#N)[nH]c2n(C)c1=O | inactive
COC(=O)COc1ccc(S(=O)(=O)NCc2ccc3c(c2)OCO3)cc1 | inactive
COc1ccc(NCC(=O)N2CCCC2)cc1Cl | inactive
CC1CCc2c(sc3nc(CSc4ncn[nH]4)[nH]c(=O)c23)C1 (centres undefined) | inactive
CCOC(=O)COc1ccc2c(=O)c(-c3ccccc3)coc2c1 | inactive
C=CCN1C(=O)C2(NNc3ccccc3O2)c2ccccc21 (centres undefined) | inactive
Cc1ccc2c(c1)C(=O)C(=O)N2CCCOc1ccccc1 | inactive
O=C(c1ccccc1)n1c(=O)c(F)cn(COCCBr)c1=O | inactive
Cc1cc(C)cc(NC(=O)CCc2ccc(C)o2)c1 | inactive
CCc1ccc(N=CC2=C(O)CC(c3ccco3)CC2=O)cc1 (centres undefined) | inactive
C/C(=N/NC(=O)c1ccco1)c1ccc(Br)s1 | inactive
Cc1ccc(/C=C2\SC(=S)N(C3CCS(=O)(=O)C3)C2=O)o1 (centres undefined) | inactive
COC(=O)c1ccc(CO/N=C/c2ccc(OC)cc2)o1 | inactive
CCOC(=O)COc1ccc(C(=O)NC2CCCCC2)cc1 | inactive
N/C(=N\OC(=O)c1cccc(Br)c1)c1ccc([N+](=O)[O-])cc1 | inactive
Cc1nc2ccc(Cl)cc2nc(C)/c1=N\O | inactive
O=c1c2c([N+](=O)[O-])cc([N+](=O)[O-])cc2sn1-c1ccc(Br)cc1 | inactive

SMILES | outcome
O=C(Oc1cccc([N+](=O)[O-])c1)c1ccc2c(=O)n3c(nc2c1)CCC3 | inactive
O=c1c2cc(Cl)ccc2nc(-c2ccccc2Cl)n1O | inactive
O=[N+]([O-])c1ccc2nc(SCc3cn4cc(Cl)ccc4n3)[nH]c2c1 | inactive
CCOC(=O)c1cn(Cc2cccc(Cl)c2)nn1 | inactive
O=C(O)c1ccccc1C(=O)NNc1ccc(Cl)cc1 | inactive
CCCCCC1CC(CC(=O)NC(=S)Nc2ccc([N+](=O)[O-])cc2)C(=O)O1 (centres undefined) | inactive
Cc1c(Cl)cccc1NC(=O)C1COc2ccccc2O1 (centres undefined) | inactive
CCOC(=O)NC(=O)COC(=O)CCCSc1nc2ccccc2s1 | inactive
Cn1ccsc1=NC(=O)c1ccccc1F | inactive
CCc1ccc(C(=O)NC2CCCCC2)s1 | inactive
Cc1ccc(Sc2ccc(C=C3C(=O)N(C)C(=O)N(C)C3=O)o2)cc1 | inactive
Cc1cc(C(=O)NNc2cc(Cl)ccc2Cl)no1 | inactive
CC(C)(C)OC(=O)NCCC(=O)Oc1ccc2ccc(=O)oc2c1 | inactive
COC(=O)[C@@H](NC(=O)c1cc(COc2cncc(Cl)c2)on1)c1ccccc1 | inactive
Cc1ccc(NC(=O)CN(C)CC(=O)Nc2ccc(F)c(Cl)c2)cc1 | inactive
O=[N+]([O-])c1cnc(Nc2ccc(Cl)cn2)c([N+](=O)[O-])c1 | inactive
NCCNc1ccc([N+](=O)[O-])c2cccnc12 | inactive
CCOC(=O)COc1cc([N+](=O)[O-])cc2cccnc12 | inactive
O=C1c2cccc3cc([N+](=O)[O-])cc(c23)C(=O)N1c1ccccc1O | inactive
Fc1ccc(N2CCN(Cc3nnc(-c4ccccc4)o3)CC2)cc1 | inactive
Cc1occc1-c1nnc(-c2cc([N+](=O)[O-])cc([N+](=O)[O-])c2)o1 | inactive
S=C(Nc1ccc2c(c1)OCO2)Nc1ccc2c(c1)OCO2 | inactive
CCOC(=O)c1cc(-c2csc(COc3ccccc3)n2)on1 | inactive
CC(=O)N1CCC(=NNC(=O)c2cccs2)CC1 | inactive

SMILES | outcome
NC1CCN(c2c(F)cc3c(=O)c(C(=O)O)cn(C4CC4)c3c2Cl)C1 (centres undefined) | inactive
Cc1ccc2cc3c(nc2c1)OCC3 | inactive
O=C(Nc1nccs1)c1cc2cc(Cl)ccc2oc1=O | inactive
O=C(NNc1ccc([N+](=O)[O-])cc1)C1CC2CCCC(C1)C2=O (centres undefined) | inactive
COCC(=O)Nc1ccccc1NC(C)=O | inactive
CCOc1ccc(OCc2ccc(C(=O)OCc3ccccn3)o2)cc1 | inactive
CCOc1cc(/C=N/NC(=O)c2ccccn2)ccc1OC(=O)c1cccs1 | inactive
O=C(OCc1ccc(Cl)c(Cl)c1)c1ccccn1 | inactive
COC(=O)c1ccc(COC(=O)c2ccccn2)cc1 | inactive
Cc1ccccc1NC(=O)C1COc2ccccc2O1 (centres undefined) | inactive
O=C(OCc1ccccn1)c1ccc(COc2ccccc2Cl)o1 | inactive
Nc1ccc2cc(Br)ccc2c1 | inactive
N#CC(C(=O)NCc1ccco1)c1nc2ccccc2nc1N1CCOCC1 (centres undefined) | inactive
Nc1ncnc(Oc2cccc3cccnc23)c1[N+](=O)[O-] | inactive
Cc1c([N+](=O)[O-])cnc(Sc2ccccc2)c1[N+](=O)[O-] | inactive
O=C(NNC(=O)c1ccccc1F)c1ccc(-c2ccc(Cl)cc2)o1 | inactive
Cn1cccc1/C=N/NC(=O)c1ccco1 | inactive
C=CCNc1nc(C(=O)OCC(=O)c2cccc(Br)c2)cs1 | inactive
O=C(CCNc1ccc(Cl)c(C(F)(F)F)c1)c1ccco1 | inactive
Cc1ccc(C(=O)CCNc2ccc(Br)cc2)o1 | inactive
O=C(CCNc1cccc(Cl)c1)c1cccs1 | inactive
COc1ccc(C(=O)CCNc2ccc(F)cc2)cc1 | inactive
O=C(COC(=O)c1ccc(O)cc1O)c1ccc2c(c1)OCO2 | inactive
O=C(CCN1CCC(c2cccs2)=N1)c1cccs1 | inactive

SMILES | outcome
C/C(=N\Nc1ccc(Cl)cc1)c1c(O)cc(C)oc1=O | inactive
CSc1ccc(N=Nc2c(C)[nH]n(C)c2=O)cc1 | inactive
Cc1ccc(N=Nc2c(C)[nH]n(C(N)=S)c2=O)cc1 | inactive
Cn1nnnc1N=N/C(=N/Nc1ccccc1)c1ccccc1 | inactive
CC(NC(=O)c1cc2ccccc2oc1=O)c1ccccc1 (centres undefined) | inactive
CCCCOC(=O)c1ccc(NC(=O)C2CCCO2)cc1 (centres undefined) | inactive
Cc1cccc(OCC(=O)NNC(=O)c2cc3ccccc3oc2=O)c1 | inactive
O=C(COc1ccc2ccccc2c1)N/N=C/c1ccccn1 | inactive
O=C(COC(=O)CCC(=O)c1ccc(F)cc1)Nc1ccccc1 | inactive
CC(=O)OCCN(C)c1cc(SC(C)C)c2nonc2c1[N+](=O)[O-] | inactive
CC(=O)OCCNc1cc(SCc2ccco2)c2nonc2c1[N+](=O)[O-] | inactive
C/C(Cn1nnc([N+](=O)[O-])n1)=N\NC(=O)c1ccncc1 | inactive
Cc1nc(-c2ccc(C(F)(F)F)cc2)sc1C(=O)NN | inactive
Cc1cc(Cl)ccc1NNC(=O)c1cccs1 | inactive
COC(=O)COc1ccc2c(=O)c(-c3ccccc3OC)coc2c1 | inactive
Cc1ccnc(NC(=O)c2cc3ccccc3o2)c1 | inactive
Cc1n[nH]c(C)c1CCOc1ccc(C(C)C)cc1 | inactive
COc1cc(OC)cc(-c2nc3ccccc3c(=O)o2)c1 | inactive
CCCOC(=O)c1ccc(NC(=O)C2C3C=CC(O3)C2C(=O)O)cc1 (centres undefined) | inactive
CC(=O)CCC1CC(c2ccc(Cl)cc2)=NO1 (centres undefined) | inactive
CCCCCCNC(=O)c1ccc(Br)o1 | inactive
C=CC[n+]1ccn(-c2nc3ccccc3nc2[N-]S(=O)(=O)c2cccs2)c1 | inactive
Cc1cc(C)c2sc(NC(=O)C3=COCCO3)nc2c1 | inactive
